The full list was thinned out, with hits kept by preference.
Tgondii IFNg: T. gondii growth inhibition with IFN-gamma, primary screen, cell-based. Toxoplasma gondii growth in IFN-gamma-treated host cells; stronger effect = lower value. activity change, negative = inhibition, % (no concentration beside the values). actives 3.8% (n = 69,000); in the data active means activity change below about -70%, passing the limit was not always enough;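 further: host cells are HeLa cells infected with Toxoplasma gondii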
Of the large screens only hits and unclear results are named; the others gave an inactive call; ! = repeats disagree.

CCOc1ccc(S(=O)(=O)N2CCC3(CC2)Nc2cc(F)ccc2-n2cccc23)cc1	none
COC(=O)c1cc2n(n1)CCCN(C(=O)CC(=O)Nc1cccc(C)c1)C2	none
C[C@H](CO)N1C[C@H](C)[C@H](CN(C)C(=O)Nc2cccc3ccccc23)Oc2ncccc2C1=O	Tgondii IFNg -118.7
O=C(C1Cn2ccnc2C2(CCN(Cc3ccccn3)CC2)O1)N1CCCC1 (centres undefined)	none
CCN1CCC2(CC1)OC(=O)C(C)=C2C(=O)Nc1ccc(C)c(C)c1	none
C[C@H]1CN([C@@H](C)CO)C(=O)Cc2cc(NC(=O)C3CCCCC3)ccc2O[C@@H]1CN(C)Cc1ccc(Cl)c(Cl)c1	none
CN(C)CCCN1c2ccccc2Sc2ccc(Cl)cc21	Tgondii IFNg -80.9!
CN1CCN([C@H]2CN(C3CCN(C(=O)c4ccccc4)CC3)C[C@@H]2O)CC1	none
CCCc1nc(NCc2nnnn2-c2ccccc2)c2cnn(C)c2n1	none
O=C(Nc1ncc(SCCN2CCCC2)s1)[C@]1(c2ccc(S(=O)(=O)C3CC3)cc2)C[C@H]1C1CCCCC1	Tgondii IFNg -73
O=C1NCCN(Cc2ccccc2)C12CCN(S(=O)(=O)c1ccc(F)cc1)CC2	none
CC(C)c1cc(Cn2ccnc2-c2ccc3c(c2)OCCO3)on1	none
CC(=O)NC(Cc1c[nH]c2ccccc12)C(=O)OCc1cc(C(F)(F)F)cc(C(F)(F)F)c1 (centres undefined)	none
Cc1ccc(NC(=O)c2c(O)c3ccccc3n(-c3ccccc3)c2=O)c(C)c1	none
CNC(=O)C1Cn2ccnc2C2(CCN(C(=O)NC3CCCC3)CC2)O1 (centres undefined)	none
COc1cccc(-n2c(=O)c(C(=O)NCc3ccccc3Cl)c(O)c3cccnc32)c1	Tgondii IFNg -91
COC(=O)[C@@H]1C[C@@H](N(C)C)CN1C(=O)c1cc2ccccn2n1	none
Nc1nc(-c2ccccc2)c(Br)c(=O)[nH]1	none
O=C(Nc1ccc2c(c1)CCC2)C1CC(=O)N(CCc2c[nH]c3ccc(Cl)cc23)C1 (centres undefined)	Tgondii IFNg -111
COc1ccc(CCC2CCN(C(=O)c3cc(=O)n(C)c(=O)[nH]3)CC2)cc1	none
CN1CCN2c3ccccc3Cc3ccccc3C2C1 (centres undefined)	none
O=C(c1ccc(F)c(F)c1)N1CCN(S(=O)(=O)c2cc3c4c(c2)CCN4C(=O)CC3)CC1	none
CC(C)c1ccc(/C=C/C(=O)O)cc1	none
Cc1cc(C)c2c(n1)sc1c(=O)n(N)c(C)nc12	none
COc1ccc(-c2noc(-c3nnn(Cc4nc(-c5ccccc5OC)oc4C)c3C)n2)cc1	none
CC(=O)Nc1cc(OC(C)=O)c2nonc2c1OC(C)=O	Tgondii IFNg -75
Cc1nnc(SCC(=O)N2CCc3[nH]c4ccc(F)cc4c3C2)o1	none
Cc1cnn(Cc2nc(-c3ccc(NC(=O)COc4ccccc4)cc3)oc2C)c1	none
COc1cccc([C@@H]2CNC[C@H]2c2cc(=O)[nH]c(N3CCn4c(CO)nnc4C3)n2)c1	none
CC(=O)NCC(=O)N1CCC2(CC1)CN(c1cnn(C)c1)C(=O)CO2	none
Nc1nc2ccc(Cl)cc2c2nc(-c3ccco3)nn12	none
Cc1cccc(C)c1NC(=O)c1nnn(Cc2nc(-c3cccc(Cl)c3)oc2C)c1C	none
COc1ccc(-c2nc3c(s2)CN(S(=O)(=O)c2cc(F)ccc2C)CC3)cc1OC	none
COc1ccccc1OCCN(C)C(=O)c1ccc(=O)n(C)c1	none
O=C(COc1ccc(Cl)cc1)ON=C1C2CC3CC(C2)CC1C3	none
COc1ccc(-c2nc3c(s2)CN(C(=O)Nc2cccc(SC)c2)CC3)cc1	Tgondii IFNg -115.8
Cc1nc2sc(C(=O)c3ccc(Br)cc3)c(N)c2c(C)c1C	Tgondii IFNg -95.3
NCCS(=O)(=O)c1ccc(F)cc1	none
CN(CC1Cc2ccccc2O1)C(=O)c1cn(-c2ccccc2)nn1 (centres undefined)	none
COc1ccc(CN2CCC3(CC(C(=O)NCC(C)C)=NO3)C2)cc1 (centres undefined)	none
CN1CCN(C2Cc3ccccc3Sc3ccc(Cl)cc32)CC1 (centres undefined)	Tgondii IFNg -81.7
Cc1nc(-c2ccc(F)cc2)sc1CCNC(=O)CC(C)(C)C	none
CCOC(=O)CN1CCc2nc(-c3cnn(C)c3)nc(N(C)C)c2C1	none
c1cnc(Nc2nccc(C3CCCN3Cc3ncc[nH]3)n2)cn1 (centres undefined)	none
Cc1ccc(S(=O)(=O)N2CCC3(CC2)CN(c2ccccc2)C3=O)cc1	none
Cc1ccc(CN2C[C@H](OCCCn3cccn3)[C@@H]3OCCC[C@@H]32)o1	none
Cc1ccc2oc(=O)n(CCc3noc(-c4ccccc4)n3)c2c1	none
CS(=O)(=O)CC(=O)N1CCC(c2cc(Cc3ccccc3)[nH]n2)CC1	none
Cc1ccc(-c2coc(-c3ccc(NC(=O)Nc4ccc(F)cc4)cc3)n2)cc1	none
CCOc1ccc(C(=O)Nc2ccc(-c3nc(Cn4cc(C)cn4)c(C)o3)cc2)cc1	Tgondii IFNg -91
CN(C)c1ccc(C(=O)NCCCCCCC(=O)NO)cc1	Tgondii IFNg -88.4!
Cn1c(-c2ccccc2)cnc1NC(=O)c1nonc1N	Tgondii IFNg -104.5
Cc1ccc2[nH]cc(-c3cncnc3)c2c1	none
Cc1ccc(-c2nc(NC(=O)c3cncc(-c4cccs4)c3)sc2C)cc1Cl	none
O=C(C1CCCN(C2CCCCC2)C1)N(CCO)Cc1ccco1 (centres undefined)	none
O=C(Nc1cnc2n1CCCC2)c1nccnc1C(=O)N1CCCCC1	none
c1cc(C2CCCC2)nc(NCCC2CCOC2)n1 (centres undefined)	none
COc1cc(OC)c(NC(=O)NCC(c2cccnc2)c2cn(C)c3ccccc23)cc1Cl (centres undefined)	none
C[C@H](CO)N1C[C@H](C)[C@@H](CN(C)Cc2ccc(-c3ccccc3)cc2)Oc2c(NS(C)(=O)=O)cccc2C1=O	none
Cc1oc(-c2ccc3ccccc3c2)nc1CN1CCN(S(N)(=O)=O)CC1	none
CCO[C@@H]1C[C@@H]2CN(S(=O)(=O)c3cn(C)cn3)CCN2C1	none
CCN(CC)S(=O)(=O)c1ccc2c(c1)N(Cc1nc(-c3ccccc3)oc1C)C(=O)CS2	Tgondii IFNg -79.5
O=C(O)COCCN1CCN(C(c2ccccc2)c2ccc(Cl)cc2)CC1 (centres undefined)	none
Fc1cnc(N2CCc3ncc(CNc4ccccn4)n3CC2)nc1	none
CN(C)CCCN1c2ccccc2CCc2ccccc21	none
Cn1c(=O)n(C)c2cc(Br)c(N)cc21	none
O=C(NCc1ccccc1)N1CCC2(CC(=O)N(c3ccccc3)C2)C1 (centres undefined)	none
O=C(Nc1ccc(F)cc1Cl)c1c(O)c2cccnc2n(-c2ccc(F)cc2)c1=O	none
CC1CCCN(C(=O)c2cc3cccnc3n(Cc3ccccc3)c2=O)C1 (centres undefined)	none
O=C(Nc1ccc(Cl)cc1)c1csnn1	none
